# Most compounds without a hit are left out; they make up all but 19% or so of the library.
# IL-1B inflam inh: inflammasome signaling inhibition, IL-1 beta readout; activity change, % at 57.5 µM; 4.7% of 360,000 active; THP-1 LPS/ATP IL-1B secretion, AlphaLISA, 16 h; stronger effect = lower value; in the data active means activity change below about -50%; inconclusive means mostly about -30% to -49%
#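 Secreted IL-1B measured by AlphaLISA bead assay after 16 h compound exposure of THP-1 cells; compounds (final up to 57.5 uM) added 1 h before LPS (250 ng/mL) and ATP (1.25 mM) stimulation; lower signal means less secretion.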
# TDP1 cell noCPT: qHTS for Inhibitors of human tyrosyl-DNA phosphodiesterase 1 (TDP1): qHTS in cells in absence of CPT. Potency, µM (series often up to 46.2 µM), for inactives: at the top dose activity change, negative = growth inhibition, most hits filed as inhibitors. DT40 Tdp1-/- hTDP1 cells, no CPT, ATP luminescence, 48 h. 15% of 420,000 active; further: potency means the concentration at half of the fitted maximal effect; nearly all actives have a fitted effect of over 55% in size
#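 A cellular qHTS used chicken DT40 cells lacking endogenous Tdp1 but carrying stably transfected human TDP1. Compounds were applied without camptothecin, and cell growth kinetics were judged by ATP-dependent luminescence after ≥48 hr.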
# DT40 TDP1 CPT: growth inhibition of DT40 Tdp1-/-;hTDP1 cells with camptothecin (screen for TDP1 inhibitors) | chicken DT40 Tdp1-/-;hTDP1 cells + 20 nM CPT, ATP luminescence, 48 h | Potency, µM (top dose mostly 46.2 µM), inactives show top-dose activity change, negative = growth inhibition, hits mostly inhibitors | 12% of 420,000 active | AID 686979; further: potency means the concentration at half of the fitted maximal effect; nearly all actives have a fitted effect of over 55% in size
#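 Cell growth measured by CellTiter-Glo luminescence after a minimum 48 h, 37 C compound exposure with 20 nM CPT in Tdp1-knockout DT40 cells stably expressing hTDP1, seeded 400/well; qHTS titration format.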
# HT1080-NT tox: kills 2HG-producing HT-1080-NT fibrosarcoma cells | Potency, µM (doses to about 46.1 µM), inactives show at the top dose activity, negative = less viability, hits mostly cytotoxic | HT-1080-NT fibrosarcoma viability, CellTiter-Glo ATP luminescence, 48 h | 1.6% of 360,000 active | AID 686970;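 further: NT is the 2HG producing partner of a matched IDH1 knockdown line; potency means the concentration at half of the fitted maximal effect; 0% = DMSO-treated cells and -100% = media-only wells without cells; nearly all actives have a fitted effect of over 55% in size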
#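 A 48-hour cytotoxicity screen used HT-1080-NT cells plated 2 hours before compound delivery. ATP-based CellTiter-Glo luminescence measured viability, normalized to DMSO and no-cell controls.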
# HT1080 IDH1KD tx: toxicity to HT-1080 IDH1 knockdown cells (counter line); AID 686971; 2% of 360,000 active; HT-1080 IDH1 knockdown viability, ATP luminescence, 48 h; Potency, µM (highest dose often 46.1 µM), without a hit: at the top dose activity, negative = toxicity, most hits filed as cytotoxic;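 further: potency means the concentration at half of the fitted maximal effect; 0% = DMSO wells and -100% = cell-free medium wells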
#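 Luminescent ATP read-out (CellTiter-Glo, 10 min at room temperature) after 48 h compound exposure at 37 °C gave viability of IDH1-knockdown HT-1080 cells. Activity was normalised to DMSO and cell-free wells, then fitted as concentration-response curves.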
# Starred values were filed as active, the others as inactive; ? = inconclusive; . = no result shown; ! = not confirmed by another sample; [ ] = remark or other dose. Unless noted, the call rests on the fitted dose curve; in most records, active means well fitted curve in the direction sought with a large enough effect; inconclusive means small, poorly fitted or top-dose-only effect, or another doubt; inactive means no such curve, though single readings can be large; an effect the other way counts as inactive or inconclusive. Unless noted, on the % scale 0 is the no-effect control and ±100 the full control effect.
SMILES,IL-1B inflam inh,TDP1 cell noCPT,DT40 TDP1 CPT,HT1080-NT tox,HT1080 IDH1KD tx
CC1(C(=O)Nc2ccc3c(c2)OCO3)Cc2c(-c3cccc(C(N)=O)c3)ccnc2O1 (configuration not stated),14.8,4.11µM*,2.91µM*,?,3.66µM*
CON(C)C(=O)CCN(Cc1ccccc1)C(=O)OC(C)(C)C,-2.6,?,?,26.5%,8.7%
Cc1ccc(NC2=C(Cl)C(=O)OC2OC(=O)c2ccccc2)c(C)c1 (configuration not stated),?,?,?,-19.6%,-1.8%
CCOC(=O)c1[nH]ncc1CN1CCC(Cc2cccc(OC)c2)(C(=O)OCC)CC1,10.9,2.5%,3.7%,4.0%,14.3%
CCCCCc1c(-c2cccc(F)c2)ncn1CCc1ccccc1OC,0.0,18.4µM*,23.1µM*,?,?
O=C(NCc1ccc2c(c1)OCO2)c1ccc2c(c1)OCO2,-15.3,-4.4%,-1.9%,0.1%,-4.6%
COc1cccc(CC2(CO)CCCN(Cc3c(C)cc(C)cc3-n3cccn3)C2)c1 (configuration not stated),-9.9,14.6µM*,20.6µM*,?,?
COc1cc(CC(=O)Nc2c(-c3ccccc3)[nH][nH]c2=O)cc(OC)c1,-1.0,-16.9%,4.3%,14.7%,1.5%
COc1ccc(S(=O)(=O)NCc2ccc(C(=O)NCCCN3CCCC(C)C3)cc2)cc1 (configuration not stated),-51.8*,-10.8%,?,12.2%,2.9%
O=C(c1ccccc1NS(=O)(=O)c1ccc(F)cc1)N1CCCCC1,9.1,-8.6%,3.6%,-1.4%,-0.9%
COc1ccccc1CNS(=O)(=O)c1ccc(-c2cnc(C3CC3)o2)cc1,29.2,0.581µM*,0.92µM*!,4.61µM*,?
Cc1ccc(CNC(=O)COC(=O)c2ccc(Br)cc2)cc1,-13.8,-5.1%,-3.8%,14.7%,8.1%
Cc1cccc2sc(NNC(=O)c3ccc(S(=O)(=O)N4CCCC(C)C4)cc3)nc12 (configuration not stated),135.2,3.66µM*,4.11µM*,?,20.6µM*
O=C(Nc1ccc(-c2csc(Nc3ccc(Cl)cc3)n2)cc1)c1ccccc1,12.3,?,?,-4.3%,-1.5%
COc1cc2c(cc1OC)C(C)N(C(=O)c1cc3ccccc3o1)CC2 (configuration not stated),-59.4*,?,8.2µM*,?,5.62µM*
N#CCCN(Cc1cccs1)C(=O)Nc1ccc(F)cc1,-7.4,9.2%,-2.1%,-16.0%,0.2%
CCCCCOc1ccc(NC(=O)c2cc(SC)ccc2Cl)cc1,14.9,13µM*,23.1µM*,11.6%,-7.6%
COc1cc2c(NC3CCN(C)CC3)nc(N3CCCCC3)nc2cc1OCCOCCN(C)C,.,?,11.2µM*,.,.
COc1cc2nc(N(CCN(C)C)C(=O)c3ccc(S(=O)(=O)N(C)CC4CCCO4)cc3)sc2cc1OC (configuration not stated),0.4,-18.0%,-9.2%,-4.4%,4.2%
Cc1ccccc1NC(=O)Nc1nc2ccc(S(C)(=O)=O)cc2s1,-3.6,-16.4%,9.9%,-17.0%,?
O=C(NCc1nc2ccccc2[nH]1)C1=C[C@@H](c2ccc(Br)cc2)C[C@@H](OCc2ccc(CO)cc2)O1,0.0,18.4µM*,9.2µM*,-29.6%,?
CC(=O)c1cccc(NS(=O)(=O)c2cc(-c3cnc(C4CC4)o3)ccc2C)c1,39.6,5.17µM*,5.8µM*,20.6µM*,23.1µM*
CC(NC(=O)c1ccc(OC2CCN(Cc3ccccn3)CC2)cc1)c1ccccc1 (configuration not stated),-16.6,18.4µM*,?,-1.3%,-10.0%
CCCCCNC(=O)C(c1cc2ccccc2o1)n1c(=O)c(-c2ccccc2)nc2ccccc21 (configuration not stated),-7.5,?,?,0.9%,-12.0%
Nc1nc(OCc2ccccc2)c2[nH]cnc2n1,-22.3,-9.1%,-16.0%,-5.9%,-25.6%
SMILES,IL-1B inflam inh,TDP1 cell noCPT,DT40 TDP1 CPT,HT1080-NT tox,HT1080 IDH1KD tx
COc1ccc2c(c1)c(CC(=O)Nc1ccc(C)cc1)c(C)n2C(=O)c1ccc(Cl)cc1,21.6,20.6µM*,?,-12.3%,-16.5%
CCc1ccc2c(c1)C1(C(=O)N2)N2CCCC2C(C(=O)c2ccc3ccccc3c2)C12C(=O)Nc1ccccc12 (configuration not stated),-99.3*,?,?,18.4µM*,20.6µM*
CCc1ccc(Nc2nc(N3CCOCC3)nc(N3CCOCC3)n2)cc1,?,?,?,-0.5%,3.5%
CCCCOc1ccc(C2CCC(C(C)=O)C(C)C2)cc1 (configuration not stated),-4.4,23.1µM*,?,1.2%,-5.1%
CC(NC(=O)COc1ccccc1F)C1CC2CCC1C2 (configuration not stated),0.0,?,?,5.5%,-11.7%
COc1ccccc1NC(=O)/C(=C\c1cccs1)NC(=O)c1ccco1,5.3,20.1%,0.2%,7.7%,-0.7%
CCc1ccc(S(=O)(=O)Nc2c(C)n(C)n(-c3ccccc3)c2=O)cc1,-0.8,8.5%,-4.0%,17.2%,0.7%
COc1ccccc1C1CC(c2ccc(Br)cc2)=NN1C(=O)c1cccnc1 (configuration not stated),-51.6*,16.4µM*,16.4µM*,?,14.6µM*
Cc1ccc(Cn2ncc3c(N4CCN(c5ccc(C)cc5)CC4)ncnc32)cc1,35.4,?,-25.2%,6.5%,-15.1%
CCCCN(CCO)CCCC,14.5,-0.2%,13.5%,23.7%,2.4%
Cc1ccc(-c2nc3c4ccccc4ccn3c2Cc2ccsc2)cc1,0.0,?,16.4µM*,-2.4%,3.4%
O=C(Nc1ccc(Br)cc1)c1cccc(N2C(=O)C3C4CCC(C4)C3C2=O)c1 (configuration not stated),?,29.1µM*,?,-11.7%,-14.4%
CC(=O)NNC(=O)CN1C(=O)/C(=C/c2ccccc2)SC1=S,-13.0,17.9%,-9.0%,6.3%,11.6%
CN1CC(=O)N(CC(=O)Nc2cc(Cl)cc(Cl)c2)C1=O,-24.3,20.0%,-9.1%,-3.2%,-2.9%
COc1ccc(S(=O)(=O)Nc2cc(Cl)ccc2OC)cc1,36.3,2.31µM*,2.31µM*,6.51µM*,?
Cc1cc(NCc2ccccc2)n2ncnc2n1,22.7,11.6µM*,?,2.3%,1.6%
S=C(NCc1ccco1)N1CCN(c2nc(-c3ccccc3)cs2)CC1,-73.0*,?,?,-1.7%,-14.9%
O=[N+]([O-])c1cccc2c(S(=O)(=O)N3CCCCC3)cccc12,-16.7,?,-19.7%,-17.8%,-4.8%
C[C@H](CO)NC(=O)[C@H](C)[C@H]1C[C@]1(C)[C@H](NC(=O)OCc1ccccc1)c1ccccc1,-0.9,?,?,18.9%,13.3%
CC(C)CSc1nnc(-c2ccccc2)c(-c2ccccc2)n1,.,?,-22.7%,.,.
COc1cccc(S(=O)(=O)Nc2ccc(C(=O)Nc3ccncc3)cc2)c1,11.8,?,13µM*,6.3%,9.0%

# Bioassay records: PubChem, National Center for Advancing Translational Sciences (NCATS)
